In PubChem BioAssay:
Values without a mark were called inactive. For some of these results: Entries with a potency or affinity are not part of this list. The source made the active and inactive calls. Unless noted, how the calls were made is not given here.

Assays:
[1] = antimalarial activity against Dd2 strain (AID 2302;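 active means growth inhibition above 50% at the single 2 µM test dose, taken to imply half-maximal potency below 2 µM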;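 further: 0% = DMSO untreated growth and 100% = chloroquine plus artemisinin killed control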); settings: P. falciparum Dd2 in RBCs, LDH growth readout, 72 h; at 2 µM; stronger effect = higher value
[2] = HepG2 cytotoxicity, primary screen, cytotoxicity control for P. falciparum antimalarial project, cell-based, ATP luminescence (AID 2303;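 active means inhibition above 50%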;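 further: 0% = DMSO wells and 100% = digitonin-killed cells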); settings: HepG2 viability, 24-48 h, at 10 µM, stronger effect = higher value
[3] = molecular target: L-lactate dehydrogenase (Plasmodium falciparum (isolate CDC / Honduras)) (UniProt Q27743); test: PfLDH activity inhibition – cell lysate, 3D7 strain, counter-screen for P. falciparum growth inhibition project (AID 2304);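 further: 0% = vehicle and 100% = reference inhibitor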; settings: P. falciparum 3D7 crude extract, LDH APAD/NBT absorbance; at 2 µM; stronger effect = higher value
Sequence of L-lactate dehydrogenase (Plasmodium falciparum (isolate CDC / Honduras)) (Q27743 whole entry, looked up): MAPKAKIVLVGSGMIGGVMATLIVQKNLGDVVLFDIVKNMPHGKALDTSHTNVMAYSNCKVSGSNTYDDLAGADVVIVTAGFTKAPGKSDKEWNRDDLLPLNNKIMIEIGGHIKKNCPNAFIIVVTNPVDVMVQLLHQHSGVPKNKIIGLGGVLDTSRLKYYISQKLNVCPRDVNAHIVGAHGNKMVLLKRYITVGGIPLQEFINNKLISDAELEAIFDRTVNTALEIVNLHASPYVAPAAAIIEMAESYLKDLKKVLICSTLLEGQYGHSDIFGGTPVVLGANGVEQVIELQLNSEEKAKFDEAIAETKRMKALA

[4] = inhibition of 3D7 malaria parasite growth – strain 3D7 (AID 2306);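 further: 0% = DMSO wells and 100% = chloroquine plus artemisinin control wells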; settings: P. falciparum 3D7 erythrocytic growth, LDH absorbance, 72 h; at 2 µM; stronger effect = higher value
[5] = molecular target: Calcium-dependent protein kinase 1 (Plasmodium falciparum (isolate 3D7)) (UniProt P62344); test: PfCDPK1 kinase inhibitors, biochemical, TCAMS library (AID 1159585; cut-off not given, nearly all actives have IC50 up to about 0.98 µM;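 further: inhibitors leave more ATP so luminescence rises with inhibition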); settings: recombinant PfCDPK1, Kinase-Glo ATP depletion luminescence
Sequence of Calcium-dependent protein kinase 1 (Plasmodium falciparum (isolate 3D7)) (P62344 whole entry, looked up): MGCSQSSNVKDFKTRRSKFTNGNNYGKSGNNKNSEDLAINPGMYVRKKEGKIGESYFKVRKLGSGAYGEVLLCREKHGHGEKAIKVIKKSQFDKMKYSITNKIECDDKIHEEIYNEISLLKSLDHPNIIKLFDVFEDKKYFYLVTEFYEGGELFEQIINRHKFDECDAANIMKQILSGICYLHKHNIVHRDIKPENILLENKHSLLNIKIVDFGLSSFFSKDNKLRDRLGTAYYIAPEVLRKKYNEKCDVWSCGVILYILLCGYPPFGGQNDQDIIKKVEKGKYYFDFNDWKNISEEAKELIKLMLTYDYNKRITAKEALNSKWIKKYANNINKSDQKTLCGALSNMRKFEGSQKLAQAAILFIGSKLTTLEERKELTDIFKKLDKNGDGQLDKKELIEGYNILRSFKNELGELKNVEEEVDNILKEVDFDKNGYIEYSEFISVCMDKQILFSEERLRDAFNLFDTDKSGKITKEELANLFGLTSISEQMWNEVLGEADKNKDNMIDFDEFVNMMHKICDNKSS

[6] = molecular target: Plasmodium falciparum protein kinase 6 (PK6, PF3D7_1337100) (UniProt Q8IDW1); test: PfPK6 kinase inhibitors, biochemical, TCAMS library (AID 1159586); settings: recombinant PfPK6, Kinase-Glo ATP depletion luminescence
Sequence of Plasmodium falciparum protein kinase 6 (PK6, PF3D7_1337100) (Q8IDW1 1-305): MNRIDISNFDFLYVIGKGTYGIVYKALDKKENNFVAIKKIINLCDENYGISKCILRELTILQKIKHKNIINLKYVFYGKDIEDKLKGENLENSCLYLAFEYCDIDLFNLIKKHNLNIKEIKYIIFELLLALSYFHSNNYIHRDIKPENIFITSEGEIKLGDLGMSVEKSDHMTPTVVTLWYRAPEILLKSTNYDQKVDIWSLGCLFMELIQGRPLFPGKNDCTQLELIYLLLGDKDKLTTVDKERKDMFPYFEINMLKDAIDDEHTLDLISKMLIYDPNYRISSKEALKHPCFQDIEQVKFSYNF

[7] = molecular target: Protein kinase 7 (PK7), Plasmodium falciparum 3D7 (PF3D7_0213400) (UniProt Q7YTF7); test: inhibition of Plasmodium PK7 catalytic activity – biochemical, TCAMS antimalarial set, Kinase-Glo luminescence (AID 1159587); settings: recombinant PfPK7, Kinase-Glo ATP depletion luminescence
Sequence of Protein kinase 7 (PK7), Plasmodium falciparum 3D7 (PF3D7_0213400) (Q7YTF7 1-343): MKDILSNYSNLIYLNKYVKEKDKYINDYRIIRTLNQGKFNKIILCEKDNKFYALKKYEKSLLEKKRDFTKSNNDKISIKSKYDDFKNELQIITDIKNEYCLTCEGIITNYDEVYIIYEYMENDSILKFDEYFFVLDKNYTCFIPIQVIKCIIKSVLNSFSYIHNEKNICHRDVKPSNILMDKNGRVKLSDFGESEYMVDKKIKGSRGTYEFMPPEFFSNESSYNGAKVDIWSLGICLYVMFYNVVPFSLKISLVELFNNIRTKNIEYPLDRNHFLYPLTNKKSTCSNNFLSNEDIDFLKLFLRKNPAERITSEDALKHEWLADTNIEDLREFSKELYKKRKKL

[8] = molecular target: Calcium-dependent protein kinase 4 (Plasmodium falciparum (isolate 3D7)) (UniProt Q8IBS5); test: PfCDPK4 kinase inhibitors, biochemical, TCAMS library (AID 1159588; cut-off not given, nearly all actives have IC50 up to about 0.91 µM); settings: recombinant PfCDPK4, Kinase-Glo ATP depletion luminescence
Sequence of Calcium-dependent protein kinase 4 (Plasmodium falciparum (isolate 3D7)) (Q8IBS5 whole entry, looked up): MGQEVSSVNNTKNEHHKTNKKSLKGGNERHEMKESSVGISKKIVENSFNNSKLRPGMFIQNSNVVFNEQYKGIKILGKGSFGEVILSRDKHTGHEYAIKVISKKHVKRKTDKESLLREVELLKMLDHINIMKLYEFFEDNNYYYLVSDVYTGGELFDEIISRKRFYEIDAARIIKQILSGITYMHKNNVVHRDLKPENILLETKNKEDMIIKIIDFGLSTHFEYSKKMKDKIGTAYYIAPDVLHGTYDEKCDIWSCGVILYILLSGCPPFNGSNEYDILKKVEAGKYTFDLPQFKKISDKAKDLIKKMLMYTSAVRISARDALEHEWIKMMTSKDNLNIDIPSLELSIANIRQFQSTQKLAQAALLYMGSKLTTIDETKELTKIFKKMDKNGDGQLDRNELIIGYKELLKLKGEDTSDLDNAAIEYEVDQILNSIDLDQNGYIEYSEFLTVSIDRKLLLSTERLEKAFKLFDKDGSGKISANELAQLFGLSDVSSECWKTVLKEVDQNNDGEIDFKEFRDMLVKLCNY

SMILES	growth inhibition [1]	inhibition [2]	inhibition [3]	growth inhibition [4]	outcome [5]	outcome [6]	outcome [7]	outcome [8]
O=[N+]([O-])c1cccc(CNCC2CCN(Cc3ccc(C(F)(F)F)cc3)CC2)c1	23%	7%	2%	101% (active)	inactive	inactive	inactive	inactive
CC(=NN=C(N)N)C(=O)Nc1ccc(Cl)c(Cl)c1	97% (active)	-3%	0%	101% (active)	inactive	inactive	inactive	inactive
COc1cc(NC(=O)NC(CCN2CCC3(CCc4ccccc43)CC2)c2ccc(Cl)c(Cl)c2)cc(OC)c1OC (centres undefined)	66% (active)	66% (active)	6%	90% (active)	inactive	inactive	inactive	inactive
N[C@@H](Cc1cc(I)c(Oc2ccc(O)c(C(=O)O)c2)c(I)c1)C(=O)O	21%	57% (active)	-1%	97% (active)	inactive	inactive	inactive	inactive
Cc1[nH]c2ccccc2c1C(=O)C(C)Sc1n[nH]c(-c2ccccc2Br)n1 (centres undefined)	100% (active)	-7%	-3%	101% (active)	inactive	inactive	inactive	inactive
O=c1[nH]c2ccc3[nH]cccc3c2c1C=Nc1ccc(N2CCN(CCO)CC2)cc1	55% (active)	34%	-6%	86% (active)	inactive	inactive	inactive	inactive
Cc1cc(Nc2ccc(C)c(C)c2)n2nc(C)nc2n1	45%	10%	-5%	95% (active)	inactive	inactive	inactive	inactive
c1cncc(CNc2ncc(-c3ccsc3)c(-c3nccs3)n2)c1	63% (active)	-6%	2%	81% (active)	inactive	inactive	inactive	inactive
Cc1cc(NCCc2ccccc2)nc(NC(=NCC(=O)OC(C)(C)C)Nc2ccc(C(F)(F)F)cc2)n1	97% (active)	23%	2%	100% (active)	inactive	inactive	inactive	inactive
Cc1ccc(N2CCc3c(-c4cc5cccnc5nc4C)cc(C)nc32)c(Cl)c1	90% (active)	-14%	3%	96% (active)	inactive	inactive	inactive	inactive
CCN(CC)CCN(Cc1ccc(-c2ccc(C(F)(F)F)cc2)cc1)C(=O)Cn1c(CCc2c(F)cc(F)cc2F)nc(=O)c2ccccc21	26%	39%	3%	89% (active)	inactive	inactive	inactive	inactive
COc1ccc(CNC2CCN(C)CC2)cc1-c1ccc(S(=O)(=O)NCc2ccccc2)c(F)c1	97% (active)	53% (active)	4%	101% (active)	inactive	inactive	inactive	inactive
Nc1ccnc2ccc(OCCCCCCc3ccccc3)cc12	99% (active)	96% (active)	1%	100% (active)	inactive	inactive	inactive	inactive
Cc1cc(N[C@@H](CC(C)C)C(=O)NCc2cccc(F)c2)nc(NCCc2ccccc2)n1	33%	6%	-1%	88% (active)	inactive	inactive	inactive	inactive
O=C(NCC1CC1)C1CCN(C(c2ccc(Cl)cc2)c2ccc(Cl)cc2)CC1	95% (active)	3%	1%	99% (active)	inactive	inactive	inactive	inactive
C=C[C@]1(C)C[C@@H](OC(=O)NC(=O)CCCS(=O)(=O)c2nnc(C)s2)[C@]2(C)[C@H](C)CC[C@]3(CCC(=O)[C@H]32)[C@@H](C)[C@@H]1O	97% (active)	-9%	-7%	94% (active)	inactive	inactive	inactive	inactive
CC(C)(C)c1ccc(CN2CCC(NC(=O)c3cc(-c4cccc(C(F)(F)F)c4)cs3)C2)cc1 (centres undefined)	85% (active)	24%	-1%	98% (active)	inactive	inactive	inactive	inactive
Cc1ccc2c(Cl)c(C(=O)N3CC(C)OC(C)C3)sc2c1 (centres undefined)	98% (active)	4%	3%	100% (active)	inactive	inactive	inactive	inactive
O=C(CNc1ccc(Cl)c(S(=O)(=O)N2CCCC2)c1)Nc1ccc(Br)cc1F	97% (active)	18%	4%	99% (active)	inactive	inactive	inactive	inactive
c1cc(CN2CCCCC2)cc(-c2csc(-c3nc4ccccc4[nH]3)c2)c1	16%	26%	4%	90% (active)	inactive	inactive	inactive	inactive
CCCn1c(=N)c(C(=O)NCCc2ccccc2)cc2c(=O)n3cccc(C)c3nc21	64% (active)	8%	2%	100% (active)	inactive	inactive	inactive	inactive
COc1cccc(-c2cc(C(=O)NC3CCC(N4CCC(c5ccccc5C)CC4)CC3)[nH]n2)c1 (centres undefined)	58% (active)	60% (active)	-2%	99% (active)	inactive	inactive	inactive	inactive
CC(Cc1ccc(CN(CC(N)=O)Cc2ccc(CC(C)NCCc3cccc(Cl)c3)cc2)cc1)NCCc1cccc(Cl)c1 (centres undefined)	68% (active)	26%	2%	95% (active)	inactive	inactive	inactive	inactive
